S2 tox: reduces viability in counter-screen for ATXN expression inhibitors | Potency, µM (highest dose often 56.7 µM), actives largely listed as cytotoxic | AID 651635 | 400,000 compounds, 0.49% hits | S2 cells (HEK-293 line with an ATXN2-luciferase reporter) viability, CellTiter-Fluor protease fluorescence, 24 h; note: potency is the fitted concentration of half-maximal effect; nearly all actives have a fitted effect of over 40% in size
ATXN2 expr inh: inhibitors of ATXN2 expression; HEK-293 ATXN2-luciferase reporter, luminescence, 24 h; Potency, µM (titrated, usually from 57 µM), inactives show at the top dose activity change, negative = inhibition, usual class: inhibitors; AID 1745845; 360,000 compounds, 0.72% hits; note: potency is the fitted concentration of half-maximal effect; % is set by controls: 0 for no effect and ±100 for the full control effect; nearly all actives have a fitted effect of over 55% in size
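qHTS (up to 57 uM final) was run with 24 h compound exposure of reporter cells at 37 °C. Each well was multiplexed: SteadyGlo luminescence measured ATXN2-luciferase expression after a fluorogenic Gly-Phe-AFC viability readout (25 uM final).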
TGFb inhibitor: inhibitors of TGF-b signaling | HepG2 CAGA-GFP TGF-b/SMAD3 reporter, GFP fluorescence, 18 h; TGF-beta stimulated, 500 pg/mL final | Potency, µM (series often up to 46.1 µM), inactives show top-dose activity, negative = inhibition, most hits filed as inhibitors | 410,000 compounds, 1.2% hits; note: potency is the fitted concentration of half-maximal effect; % is set by controls: 0 for no effect and ±100 for the full control effect; nearly all actives have a fitted effect of over 65% in size
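HEPG2 CAGA-GFP, 1000 cells/well; 2 h settle, 37 C; cpd via pin tool; TGF-b 500 pg/mL final; 18 h, 37 C; GFP imaging ex488/em500-530; %Activity normalised to -TGF-b and +DMSO controls; CRC fit, curve class.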
IL1B secr inh: inflammasome signaling inhibition, IL-1 beta readout. 360,000 compounds, 4.7% hits. THP-1 LPS/ATP IL-1B secretion, AlphaLISA, 16 h; active compounds read low. activity change, % at 57.5 µM. AID 743279; in the data active = activity change below about -50%; inconclusive = mostly about -30% to -49%; note: % is set by controls: 0 for no effect and ±100 for the full control effect
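Secreted IL-1B measured by AlphaLISA bead assay after 16 h compound exposure of THP-1 cells; compounds (final up to 57.5 uM) added 1 h before LPS (250 ng/mL) and ATP (1.25 mM) stimulation; lower signal means less secretion.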
HepG2 tox: HepG2 cytotoxicity, counter-screen for TGF-b inhibitors; HepG2 CAGA-GFP viability, ATP luminescence, 18 h; Potency, µM (doses to about 46.1 µM), for the others: at the highest dose activity change, negative = cytotoxicity, most hits filed as cytotoxic; 410,000 compounds, 0.76% hits; AID 588856; note: potency is the fitted concentration of half-maximal effect
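CellTiter-Glo luminescence gave cytotoxicity after 18 hours at 37 degrees C. The cells were HepG2 CAGA-GFP in 1% FBS DMEM, stimulated with 500 pg/mL TGF-beta after compound addition. %Activity was normalised to no-cell wells (complete cell-killing) and DMSO (no toxicity), and curves were fitted and classified.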
The depositor's hits bear a star; i = inactive; ? = inconclusive; nt = not tested or not shown. Rows were chosen to be rich in hits. Some 5.7% of all compounds tested hit in one or more screens of this group. Unless noted, calls come from the whole dose curve; as a rule, active = well fitted curve in the direction sought with a large enough effect; inconclusive = small, poorly fitted or top-dose-only effect, or another doubt; inactive = no such curve, though single readings can be large; an effect the other way counts as inactive or inconclusive.

SMILES | S2 tox | ATXN2 expr inh | TGFb inhibitor | IL1B secr inh | HepG2 tox
Cc1cc(C=O)c(C)c2c1[nH]c1ccccc12 | i | -9.1% | ? | -57.1* | -23.4%
CCCCCCn1c(O)c(/C=C2\C=NN=C2c2ccccc2)sc1=S | ? | -29.3% | ? | -87.5* | -36.7%
CCCCCC(=O)N/N=C/c1ccc([N+](=O)[O-])o1 | i | -26.5% | ? | 20.7 | 10µM*
CC(C)(CNC(=O)c1ccc([N+](=O)[O-])c(Cl)c1)CNC(=O)c1ccc([N+](=O)[O-])c(Cl)c1 | ? | ? | ? | -112.5* | -32.3%
CCC1=C(c2ccc(C)cc2)S(=O)(=O)N=C1N1CCC(C(=O)Nc2ccccc2C(=O)OC)CC1 | i | -10.6% | ? | nt | -17.7%
Cc1cc(CNC(=O)CCN2Cc3cc(Cl)ccc3OC(C)C2)nn1C (centres undefined) | i | nt | nt | nt | nt
O=C(Nc1ccc(N2CCCCC2)cc1)c1cncc(Br)c1 | i | 100.0% | -7.9% | 0.0 | -3.6%
COc1ccc(NS(=O)(=O)c2ccc3nc(COc4cccc5ccccc45)[nH]c3c2)cc1 | ? | ? | ? | -15.9 | -21.5%
CCN(CC)C(=O)Cn1c(SCCOc2ccc(Cl)cc2)nc2ccccc21 | ? | -24.8% | ? | nt | -7.6%
COc1cc(C(=S)N2CCN(c3cccc(Cl)c3)CC2)ccc1O | i | -20.3% | -21.6% | 10.2 | -9.1%
Cc1ccc(/C=C/c2onc(C)c2S(=O)(=O)N2CCC(C(=O)N3CC(C)Oc4ccccc43)CC2)cc1 (centres undefined) | nt | nt | -17.7% | nt | -5.4%
CNC(=O)Cn1c(=O)c2cccn2c2ccc(F)cc21 | nt | nt | -13.5% | nt | -23.2%
COc1cccc(NC(=O)CN(C)C(=O)c2cn(-c3ccccc3)nc2-c2cccnc2)c1 | i | 11.3% | -5.4% | 0.0 | -22.7%
Cc1ccc(S(=O)(=O)N2CCN(C(=O)c3c(C)nn(-c4ccccc4)c3Cl)CC2)cc1 | i | -2.2% | 0.6% | -53.8* | -2.1%
c1ccc(COc2ncnc3c2ncn3CCCNCC(c2ccccc2)c2ccccc2)cc1 | nt | ? | 15.8µM* | -93.8* | 11.2µM*
COc1cc2c(NC3CCN(C)CC3)nc(N3CCCN(C)CC3)nc2cc1OCCCN1CCOCC1 | nt | nt | 10µM* | nt | -11.4%
CC(C)N1CCc2c(sc(NC(=O)C3CCCCC3)c2C(N)=O)C1 | i | -25.3% | -26.2% | -54.8* | -21.6%
CCC[C@@H](CN1CCC[C@H]1CN1C(N)=NC[C@@H]1Cc1ccccc1)N1C[C@@H](Cc2ccccc2)N(CCc2ccc(Cl)c(Cl)c2)C1=N | i | 7.9% | -11.0% | -53.0* | 4.8%
CCC1CN(CC(=O)NCc2ccc3c(c2)OCO3)Cc2ccc(Cl)cc2O1 (centres undefined) | i | nt | nt | nt | nt
CCOc1ccc(/C=C2\SC(=O)N(CCNC(=O)C3COc4ccccc4O3)C2=O)cc1OC (centres undefined) | ? | ? | ? | -53.3* | -3.0%
COc1ccc(C(CNC(=S)NCc2ccccc2)N2CCCC2)cc1 (centres undefined) | i | -3.3% | -1.1% | -72.0* | -4.4%
CCc1ccc(NC(=O)c2ccc(F)c(S(=O)(=O)NCC3COc4ccccc4O3)c2)cc1 (centres undefined) | ? | ? | 11.2µM* | -69.9* | -44.9%
CCCCn1c(O)c(/C=C2\C=NN=C2c2ccccc2)sc1=S | ? | -35.9% | -7.6% | -85.1* | -81.9%
O=C(Cc1ccccc1Nc1c(Cl)cccc1Cl)OCO/N=[N+](\[O-])N1CCCC1 | nt | nt | ? | nt | -55.9%
O=C(COCc1ccccc1)N[C@@H]1c2ccccc2CC[C@@H]1OCc1ccccc1 | i | -20.7% | ? | -51.3* | -4.8%
SMILES | S2 tox | ATXN2 expr inh | TGFb inhibitor | IL1B secr inh | HepG2 tox
OCC1(Cc2ccccc2)CCCN(Cc2ccc(-c3ccco3)cc2)C1 (centres undefined) | i | -12.2% | -8.8% | -84.0* | -18.3%
COc1ccc2c(c1)CC(C(=O)NCCCN1CCN(c3ccc(F)cc3)CC1)CO2 (centres undefined) | i | -18.0% | -2.5% | nt | -20.3%
COc1ccc(-c2csc(C(C)(O)c3cccnc3)n2)cc1 (centres undefined) | i | -0.3% | 1.4% | -65.4* | -9.3%
COc1ccc(N(CC(=O)Nc2cc(Cl)ccc2OC)C2=NC3CS(=O)(=O)CC3S2)cc1 (centres undefined) | i | -17.8% | 0.7% | -22.7 | -2.6%
N#C/C(=C\c1cccc(Br)c1)C(=O)N1CCCCC1 | i | -2.9% | ? | ? | -180.1%
CCc1ccccc1NC(=O)N1CCN(c2cc(-c3noc(C)n3)ccc2C)CC1 | i | 5.0% | 2.9% | nt | -22.9%
CC(C)NC(=O)NC(=O)COC(=O)c1ncc(Cl)c(Cl)c1Cl | i | 2.2% | -10.5% | -62.9* | 1.2%
COc1cccc(NC(=O)CN(C)C(=O)c2ccc3ccccc3c2)c1 | i | 3.8% | 24.4% | 16.7 | -2.9%
O=C1CC(c2ccc(OCCCCCOc3ccc(C4CC(=O)NC4=O)cc3)cc2)C(=O)N1 (centres undefined) | i | -25.2% | ? | -131.5* | -8.6%
C/C(=C\c1ccc(N)cc1)c1nc2ccccc2[nH]1 | i | 48.4% | -0.5% | ? | -5.5%
Cc1ccccc1OCC(=O)N1N=C(C(F)(F)F)CC1(O)C(C)(C)C (centres undefined) | i | -25.6% | ? | -10.9 | 11.2µM*
CCN1C(=O)CC(CC(=O)N2CCC(c3nc4ccc(F)cc4[nH]3)CC2)(c2ccccc2C)C1=O (centres undefined) | i | nt | nt | nt | nt
COC(=O)c1ccccc1Nc1ccnc(Cl)n1 | i | 3.8% | 0.0% | 6.5 | 20µM*
O=C(Oc1cccc2cccnc12)c1cccc(N2C(=O)C3C4CCC(C4)C3C2=O)c1 (centres undefined) | nt | -25.8% | ? | -81.4* | -32.1%
O=[N+]([O-])c1ccc(O/N=[N+](\[O-])N2CCCCC2)c([N+](=O)[O-])c1 | nt | nt | 4.0% | nt | -1.9%
COc1ccc(SC[C@H](C)CN2CC[C@H](NC(=O)OCc3ccccc3)CCC2=O)cc1 | i | -25.3% | -18.5% | 28.4 | -20.3%
CSc1ccc(CNC(=O)C2CCCN(S(=O)(=O)N(C)c3ccc(F)cc3)C2)cc1 (centres undefined) | nt | nt | 4.47µM* | nt | -22.4%
CC[C@@]1(C(=O)OC)N[C@H](CN(C)C(=O)c2ccc(C(C)(C)C)cc2)[C@@H]2C(=O)N(Cc3ccccc3)C(=O)[C@@H]21 | i | 4.4% | -2.9% | -20.0 | -4.1%
COc1ccc(C(=O)Nc2nccs2)cc1[N+](=O)[O-] | i | nt | -5.6% | -1.2 | -34.6%
O=C(CCc1ccccc1)NC1(Cc2ccccc2)CCN(CCc2cccs2)C1=O (centres undefined) | ? | -22.4% | ? | ? | -15.0%
CN(CCc1cnn(C)c1)Cc1nc(CC2CC2)no1 | ? | nt | 0.0% | 1.7 | -18.4%
COc1ccc(OCc2nc3ccc(S(=O)(=O)Nc4ccccc4Cl)cc3[nH]2)cc1 | i | -19.9% | -3.2% | -51.0* | -18.8%
Nc1nn(-c2ccccc2)c(N)c1N=Nc1ccccc1F | ? | 50.9% | -25.1% | -54.5* | 4.7%
CCN(Cc1ccccc1)c1ncnc2c1nnn2C | nt | nt | 31.3% | nt | -9.2%
NC(=O)SCC(=O)Nc1ccc(Cl)c(Cl)c1 | i | ? | 12.6µM* | -102.8* | -61.2%
Nc1nonc1-n1nnc(C(=O)N/N=C/c2cccs2)c1-c1ccc2c(c1)OCO2 | i | 4.9% | -12.2% | -11.2 | -0.7%

Assay outcomes: PubChem BioAssay, National Center for Advancing Translational Sciences (NCATS)
